Test results as given in the supplement of paper PMC8728848.
The sample as a whole holds a higher share of the strongest signals than the screen did.

How the values were obtained:
Assay in all cases: glycan array binding signal (z-score within array); higher = stronger binding
Conditions in all cases: glycan notation: IUPAC condensed, linker removed
[1] = target: Fuc(a1-2)Gal(b1-3)GalNAc(a1-3)[Fuc(a1-2)]Gal(b1-4)Glc
Procedure, shortened: (§1)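 Glycan array binding is given as a within-array Z-score, which can be read as non-binding when negative. The arrays, 3228 of them, came from the Consortium for Functional Glycomics database and were retained only where the protein sequence was available. Z-scores were averaged across arrays of the same protein sequence at different concentrations or buffers and across linkers.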

[2] = target: Fuc(a1-2)Gal(b1-3)GlcNAc(b1-3)Gal(b1-4)Glc
Procedure, shortened: as §1

[3] = target: Fuc(a1-2)Gal(b1-3)GlcNAc(b1-3)[Fuc(a1-2)Gal(b1-3)GlcNAc(b1-6)]GalNAc
Procedure, shortened: as §1

[4] = target: Fuc(a1-2)Gal(b1-4)[Fuc(a1-3)]GlcNAc(b1-3)Gal(b1-4)[Fuc(a1-3)]GlcNAc
Procedure, shortened: as §1

[5] = target: Fuc(a1-2)[Gal(a1-3)]Gal(b1-3)GlcNAc(b1-6)GalNAc
Procedure, shortened: as §1

[6] = target: Fuc(a1-2)[Gal(a1-3)]Gal(b1-4)GlcNAc(b1-3)GalNAc
Procedure, shortened: as §1

[7] = target: Fuc(a1-2)[GalNAc(a1-3)]Gal(b1-4)GlcNAc(b1-3)Gal(b1-4)GlcNAc(b1-3)Gal(b1-4)GlcNAc
Procedure, shortened: as §1

[8] = target: Fuc(a1-3)[Gal(b1-4)]GlcNAc(b1-2)Man(a1-3)[Fuc(a1-3)[Gal(b1-4)]GlcNAc(b1-2)Man(a1-6)]Man(b1-4)GlcNAc(b1-4)GlcNAc
Procedure, shortened: as §1

[9] = target: Gal(a1-3)Gal(b1-3)[Fuc(a1-4)]GlcNAc(b1-2)Man(a1-3)[Gal(a1-3)Gal(b1-3)[Fuc(a1-4)]GlcNAc(b1-2)Man(a1-6)]Man(b1-4)GlcNAc(b1-4)GlcNAc
Procedure, shortened: as §1

[10] = target: Gal(b1-3)GlcNAc(b1-2)Man(a1-3)[Gal(b1-3)GlcNAc(b1-2)Man(a1-6)]Man(b1-4)GlcNAc(b1-4)[Fuc(a1-6)]GlcNAc
Procedure, shortened: as §1

[11] = target: Gal(b1-3)GlcNAc(b1-3)Gal(b1-4)GlcNAc(b1-2)Man(a1-3)[Gal(b1-3)GlcNAc(b1-3)Gal(b1-4)GlcNAc(b1-2)Man(a1-6)]Man(b1-4)GlcNAc(b1-4)GlcNAc
Procedure, shortened: as §1

Gal(b1-3)GlcNAc6S = target: Gal(b1-3)GlcNAc6S
Procedure, shortened: as §1

[12] = target: Gal(b1-3)[Fuc(a1-4)]GlcNAc(b1-2)Man
Procedure, shortened: as §1

[13] = target: Gal(b1-4)GlcNAc(b1-2)Man(a1-3)Man(b1-4)GlcNAc(b1-4)GlcNAc
Procedure, shortened: as §1

[14] = target: Gal(b1-4)GlcNAc(b1-3)Gal(b1-4)GlcNAc
Procedure, shortened: as §1

[15] = target: Gal(b1-4)GlcNAc(b1-3)Gal(b1-4)GlcNAc(b1-2)Man(a1-3)[Gal(b1-4)GlcNAc(b1-3)Gal(b1-4)GlcNAc(b1-2)Man(a1-6)]Man(b1-4)GlcNAc(b1-4)[Fuc(a1-6)]GlcNAc
Procedure, shortened: as §1

[16] = target: Gal(b1-4)GlcNAc(b1-3)Gal(b1-4)GlcNAc(b1-2)[Gal(b1-4)GlcNAc(b1-3)Gal(b1-4)GlcNAc(b1-6)]Man(a1-6)[Gal(b1-4)GlcNAc(b1-3)Gal(b1-4)GlcNAc(b1-2)Man(a1-3)]Man(b1-4)GlcNAc(b1-4)[Fuc(a1-6)]GlcNAc
Procedure, shortened: as §1

[17] = target: Gal(b1-4)GlcNAc(b1-3)Gal(b1-4)GlcNAc(b1-3)Gal(b1-4)GlcNAc(b1-2)Man(a1-3)[Gal(b1-4)GlcNAc(b1-3)Gal(b1-4)GlcNAc(b1-3)Gal(b1-4)GlcNAc(b1-2)Man(a1-6)]Man(b1-4)GlcNAc(b1-4)GlcNAc
Procedure, shortened: as §1

[18] = target: Gal(b1-4)GlcNAc(b1-3)Gal(b1-4)GlcNAc(b1-3)Gal(b1-4)GlcNAc(b1-2)Man(a1-3)[Gal(b1-4)GlcNAc(b1-3)Gal(b1-4)GlcNAc(b1-3)Gal(b1-4)GlcNAc(b1-2)Man(a1-6)]Man(b1-4)GlcNAc(b1-4)[Fuc(a1-6)]GlcNAc
Procedure, shortened: as §1

Gal3S(b1-4)Glc6S = target: Gal3S(b1-4)Glc6S
Procedure, shortened: as §1

[19] = target: Gal3S(b1-4)[Fuc(a1-3)]GlcNAc
Procedure, shortened: as §1

Gal6S(b1-4)Glc = target: Gal6S(b1-4)Glc
Procedure, shortened: as §1

Gal6S(b1-4)Glc6S = target: Gal6S(b1-4)Glc6S
Procedure, shortened: as §1

GalNAc(b1-3)Gal = target: GalNAc(b1-3)Gal
Procedure, shortened: as §1

[20] = target: GalNAc(b1-3)Gal(a1-4)Gal(b1-4)GlcNAc
Procedure, shortened: as §1

[21] = target: GalNAc(b1-3)Gal(a1-4)Gal(b1-4)GlcNAc(b1-3)Gal(b1-4)Glc
Procedure, shortened: as §1

GalNAc(b1-3)GalNAc = target: GalNAc(b1-3)GalNAc
Procedure, shortened: as §1

B1: Gs78B-bfa-542-29-542 (Bacteroides fragilis) (protein)
chain: SEDINRNPLLPTKEDEKMDGVIYGAYLPNLEKSVIPIGTASESTEPVNRYQIGVNLAGDAWAGYMSPRDNKFNGSKNFTNYFMYENWVNYVYSFMVTDVYSPWMQIKRISQDEGTRNDEIYALAQIIKIAALHRTTDMFGPIPYSQVGKGSFKVAYDSQESVYRSFLKELEEAVQTLDDYSNKSKEVLPAFDIVYNGDVNKWMRFANSLMLRLAIRVRFADAGLAKEYAEKAVKHPAGLINSKELAAQMGKGAGLQMKNPLKVINEEYNDTRMGATIYSYLAGYNDARAAVYFVKNNGFKAVRCGIAKSGDAYNGFTRPNVHEDDPLYWMKASEVCFLKAEGALAGFDMGGSAGDFYNAGIRMSFSENGLDNSSAETYLKDSTRKPANYTDTSNGELSANAPSSITIRWENGATEEEKLERIITQKYLAIFPNGQEAWTEWRRTGYPRQIVVAENKTNSAVLIGNGYDLGGVRRLPYPRTEYEQNGENLHNAISQYLGGVDNAATKVWWDKKSK
glycan array binding signal (z-score) [1]: 0.024 | glycan array binding signal (z-score) [2]: -0.826 | glycan array binding signal (z-score) [3]: 0.287 | glycan array binding signal (z-score) [4]: -0.816 | glycan array binding signal (z-score) [5]: 2.8 | glycan array binding signal (z-score) [6]: 0.185 | glycan array binding signal (z-score) [7]: 1.31 | glycan array binding signal (z-score) [8]: 1.04 | glycan array binding signal (z-score) [9]: 4.3 | glycan array binding signal (z-score) [10]: 1.53 | glycan array binding signal (z-score) [11]: -0.404 | glycan array binding signal (z-score) (Gal(b1-3)GlcNAc6S): 2.8 | glycan array binding signal (z-score) [12]: -0.693 | glycan array binding signal (z-score) [13]: 0.534 | glycan array binding signal (z-score) [14]: -0.463 | glycan array binding signal (z-score) [15]: 2.98 | glycan array binding signal (z-score) [16]: 3.42 | glycan array binding signal (z-score) [17]: 2.01 | glycan array binding signal (z-score) [18]: 3.12 | glycan array binding signal (z-score) (Gal3S(b1-4)Glc6S): -0.778 | glycan array binding signal (z-score) [19]: -0.801 | glycan array binding signal (z-score) (Gal6S(b1-4)Glc): 0.825 | glycan array binding signal (z-score) (Gal6S(b1-4)Glc6S): 0.798 | glycan array binding signal (z-score) (GalNAc(b1-3)Gal): -0.448 | glycan array binding signal (z-score) [20]: 0.47 | glycan array binding signal (z-score) [21]: 1.12 | glycan array binding signal (z-score) (GalNAc(b1-3)GalNAc): -0.725
